From PubChem BioAssay (NCATS)
Records with an inconclusive call do not appear. Values without a mark were called inactive. The call rests on the fitted dose curve; in most records, active means well fitted inhibition curve with a large enough effect; inconclusive means small, poorly fitted or top-dose-only effect; inactive means no such curve, though single readings can be large or run the other way. Residues, ends and D or L forms follow the SMILES beside them. *: point of attachment. Cbz = O=C(OCc1ccccc1)*

experiment: qHTS assay for measurement of the activity of small molecule inhibitors on Zika virus induced Caspase-3 activity in human iPSC derived neural progenitor cells (hNPCs) (AID 1224857); settings: hNPCs ZIKV-induced caspase-3/7, Caspase-Glo luminescence, 6 h; series mostly up to 45.7 µM; activity change, negative = inhibition: at the top concentration; further: nearly all actives have a fitted effect of over 65% in size
Description: National Center for Advancing Translational Sciences [NCATS]
Johns Hopkins University School of Medicine
Increase in the Caspase-3 activity indicates an activation of apoptosis cell death pathway caused by Zika virus infection in certain types of neuronal cells including human neural progenitor cells (hNPCs), astrocytes, and astrocytoma cell line (SNB-19). This cell-based caspase-3 activity assay measures the increased caspase-3 activity in the human iPSC derived neural progenitor cells (hNPCs) after a 6-hour Zika virus infection with a luminescence readout. A decrease in the luminescence signal in this assay by small molecule treatment indicates an inhibitory effect of that small molecule on the Zika virus induced caspase-3 activity that may correlate with its effect on reduction of Zika virus caused cell death.
The medium for hNPCs consists of DMEM/F12, N2 supplement (ThermoFisher, Cat.# 17502048), NEAA (ThermoFisher, Cat. # 11140050), 2 ug/ml heparin, 2 uM cyclopamine, and B27 (ThermoFisher, Cat. # 17504044). A Caspase-Glo 3/7 assay kit (catalog number G8092; Promega, Madison, WI) was used to detect caspase-3 activity induced by Zika virus infection in human cells. The reagent mixture was reconstituted as described in the protocol from the manufacturer. Polystyrene tissue culture treated and PDL coated white plates were obtained from Greiner Bio-One (Monroe, NC). Cells were seeded in 384- or 1536-well assay plates and cultured at 37 C with 5% CO2 for 16 to 20 hours. The typical cell seeding density in the 1536-well plate assay is 350 cells/well in 3 ul medium for hNPCs in tissue culture treated plates. Compounds were added to cells and incubated for one hour before addition of ZIKV solution to cells (2 FFU/cell). After incubation at 37 C with 5% CO2 for 6 hours, the reagent mixture of Caspase-Glo 3/7 assay kit was added to each well, followed by incubation at room temperature for 30 minutes. The luminescence intensity of the assay plates was measured using a ViewLux plate reader (PerkinElmer). Data were normalized by using the cell-containing wells without ZIKV as a negative control (0% induction of caspase 3/7 activity) and wells containing ZIKV infected cells (Caspase-3 activity induced) as a positive control (100% induction of caspase 3 activity). The percentage inhibitions of the increased Caspase-3 activity by small molecule inhibitors were then calculated.

SMILES	activity change, negative = inhibition
N#CC(=C(\N)Sc1ccccc1N)/C(C#N)=C(/N)Sc1ccccc1N	-2.95%
COc1ccccc1N1CCN(CCN(C(=O)c2ccc(F)cc2)c2ccccn2)CC1	-3.28%
C=CCN1CCc2c(cc(O)c(O)c2Br)[C@@H](c2ccccc2)C1	-1.16%
N#Cc1cc([N+](=O)[O-])c2sc(C(N)=O)[n+]([O-])c2c1	53.5%
c1ccc(C(NCc2cccnc2)(c2ccccc2)c2ccccc2)cc1	34.5%
Oc1ccc(Cn2cc[nH]c2=S)cc1	-14.2%
c1ccc2c(c1)CCC[C@H]2Nc1nc2ccccc2[nH]1	-2.96%
CCC1(O)CC2CN(CCc3c([nH]c4ccccc34)[C@@](C(=O)OC)(c3cc4c(cc3OC)N(C)C3[C@]45CCN4CC=C[C@@](CC)([C@@H](OC(C)=O)[C@]3(O)C(=O)OC)[C@H]45)C2)C1 (stereo not given in full)	33.9%
Cn1c(=O)c2c(nc(/C=C/c3cccc(Cl)c3)n2C)n(C)c1=O	-18.4%
CC(C)[C@H](NC(=O)OCc1ccccc1)C(=O)N[C@H](C=O)Cc1ccccc1 (Cbz-Val-Phe-aldehyde)	-21.2%
COc1ccc(-c2cc3ncc(C)n3c(Nc3ncccc3C(N)=O)n2)cc1OC	26.7%
COc1cc(CNC(=O)CCCCCCC(C)C)ccc1O	-20.9%
C=CC[C@H](N)C(=O)O	13.6%
Nc1ncnc2c1ncn2C1CCCC1	26.3%
CN1Cc2sccc2C(c2ccc(O)c(O)c2)C1 (stereo not given)	-11.7%
O=C1C2C=CC=CC2=NC(=S)N1CCN1CCC(=C(c2ccc(F)cc2)c2ccc(F)cc2)CC1 (stereo not given)	7.12%
CCOC(=O)C12CC1/C(=N/O)c1ccccc1O2 (stereo not given)	-10.8%
CC1CCN=C(N)S1 (stereo not given)	11.5%
COc1cc(/C=C(\C#N)C(=O)c2ccc(O)c(O)c2)cc(I)c1O	-24.1%
N[C@H](C(=O)O)c1cc(O)cc(O)c1	-3.64%

SMILES	activity change, negative = inhibition
C[C@@H](NCCc1ccc(O)cc1)[C@@H](O)c1ccc(O)cc1	1.45%
N=C(N)c1ccc(N)cc1	-2.33%
O[Si](CCCN1CCCCC1)(c1ccc(F)cc1)C1CCCCC1 (stereo not given)	13.8%
Nn1nnc2ccccc21	2.32%
Cc1cccc(C(=O)NCN2CCN(c3ccccc3C#N)CC2)c1	-1.65%
NCC(O)C1CCCCCCC1 (stereo not given)	0.359%
C#CCn1c(=O)c2c(ncn2C)n(C)c1=O	12.2%
Nc1ncnc2c1nc(Sc1ccc(Cl)cc1)n2[C@H]1OC2COP(=O)(O)O[C@@H]2C1O (stereo not given in full)	-14.1%
O=C(O)/C=C/c1cnc[nH]1	-8.82%
CCC(=O)N1CCN(C(=O)c2ccccc2)CC1	-11.8%
Oc1cc2c(cc1O)C(c1ccccc1)CNCC2 (stereo not given)	3.48%
CN(CC[C@@H](Oc1ccc(C(F)(F)F)cc1)c1ccccc1)CC(=O)O	-0.742%
O=C1Cc2c([nH]c3ccc(Br)cc23)-c2ccccc2N1	77.7%
CC1CNCCN1S(=O)(=O)c1cccc2cnccc12 (stereo not given)	-14.9%
CC(N)=NCCCC[C@@H](N)C(=O)O	14.2%
Cn1cc(C(F)(F)F)nc1-c1ccc(OCC(O)CNCCOc2ccc(O)c(C(N)=O)c2)cc1 (stereo not given)	5.83%
CC(C)[C@@H]1CC[C@@H](C)C[C@@H]1P(=O)(c1ccccc1)c1ccccc1	-1.9%
CNC(=O)c1cc2c(cn1)[nH]c1ccccc12	-11.8%
CCCn1c(=O)c(C)cn2nc(N)nc12	-21.2%
Cc1cc(Cn2cnc3c2C[C@@H](C(=O)O)N(C(=O)C(c2ccccc2)c2ccccc2)C3)ccc1N	-9.59%
